Here are results for 30 molecules from ChEMBL document CHEMBL1157539, “Thousands of chemical starting points for antimalarial lead identification” (Nature, 2010).

Holding throughout (assay type): functional
The subject of assay [1] is Plasmodium falciparum. As to the kind of experiment: GSK_TCMDC: Inhibition of Plasmodium falciparum 3D7 in whole red blood cells, using parasite LDH activity as an index of growth. Test compounds present at 2uM.
The test system of assay [2] is Plasmodium falciparum. The assay can be described thus: GSK_TCMDC: Inhibition of Plasmodium falciparum Dd2 in whole red blood cells, using parasite LDH activity as an index of growth. Test compounds present at 2uM.
For another assay, the system named is HepG2. The assay can be described thus: GSK_TCMDC: Percent inhibition of human HepG2 cell line. Test compounds present at 10uM.

In general, Inhibition refers to the change of the read-out against control, counted positive when it falls. A low value points to little suppression. Turning to `O=c1c2c([nH]c3cc(Cl)ccc13)CCCC2`, the Inhibition is listed as 96% in the assay on Plasmodium falciparum [1], 73% with Plasmodium falciparum [2] and 33% with HepG2.

On to `Cc1cccc2nc(-c3ccc(-c4cccc(NC(=O)CCc5c[nH]cn5)c4)cc3)[nH]c12`, for which the values for the Inhibition with Plasmodium falciparum [1], in the assay on Plasmodium falciparum [2] and in the assay on HepG2 were 100%, 14% and 13%, respectively.

Turning to `CCc1ccc(O)c(-c2cc(C(=O)Nc3ccc(OC)c(Cl)c3)[nH]n2)c1`, the Inhibition in the assay on Plasmodium falciparum [1] is 93%; in the assay with Plasmodium falciparum [2] it was 97%; in the assay with HepG2, 15%.

On to `CNC(=O)COc1ccc(Nc2nnc(-c3ccc(C)c(S(=O)(=O)NCC4CCCO4)c3)c3ccccc23)cc1` (stereo not given), for which the Inhibition in the assay with Plasmodium falciparum [1] was 90%; with Plasmodium falciparum [2], 68%; in the assay with HepG2, 0%.

As for `Cn1c(Nc2cc(C(C)(C)C)on2)nc2cc(Nc3ccnc(Nc4ccc(CS(C)(=O)=O)cc4)n3)ccc21`, the Inhibition is recorded as 100% in the assay with Plasmodium falciparum [1], 68% in the assay with Plasmodium falciparum [2] and 37% in the assay on HepG2.

Turning to `COc1ccccc1N1CCN(CCCCNC(=O)c2ccc(NC(=O)c3ccc(OC(F)(F)F)cc3)cc2)CC1.Cl`, the Inhibition is recorded as 100% with Plasmodium falciparum [1], 39% in the assay on Plasmodium falciparum [2] and 29% in the assay with HepG2.

With `COc1ccc(-c2cc(C(=O)N[C@@H](CC3CCCCC3)C(=O)NCCN3CCCC3)ccc2O)cc1`, the Inhibition in the assay on Plasmodium falciparum [1] was 90%; in the assay on Plasmodium falciparum [2], 12%; in the assay on HepG2 it was 12%.

As to `CCCc1ccc(NC(=O)c2cccc(CN3CCCN(Cc4cccc(O)c4)CC3)c2)cc1.O=C(O)C(F)(F)F`, the Inhibition came to 97% in the assay on Plasmodium falciparum [1], 40% in the assay on Plasmodium falciparum [2] and 15% in the assay on HepG2.

As for `O=C(N[C@@H](CC1CCCCC1)C(=O)NCCN1CCOCC1)c1ccc(O)c(-c2ccc(Cl)c(Cl)c2)c1`, the Inhibition with Plasmodium falciparum [1] worked out at 97%; in the assay on Plasmodium falciparum [2] it was 99%; with HepG2, 0%.

Regarding `O=C(Nc1cccc(OCc2ccccc2)c1)c1ccc(CN2CCC(Cc3ccccc3)CC2)cc1`, the Inhibition is given as 100% with Plasmodium falciparum [1], 27% in the assay on Plasmodium falciparum [2] and 41% in the assay on HepG2.

For `CC(C)CCN1C(=O)C(NC(=O)Oc2ccccc2)C(=O)N(CC23CC4CC(CC(C4)C2)C3)c2ccccc21` (stereo not given), the figures for the Inhibition in the assay on Plasmodium falciparum [1], with Plasmodium falciparum [2] and with HepG2 were 95%, 4% and 3%, respectively.

For `Cc1cc(CNC(=O)[C@H](CC2CCCCC2)Nc2ccc(C#N)c3ccccc23)c(C(F)(F)F)o1.O=C(O)C(F)(F)F`, the figures for the Inhibition in the assay with Plasmodium falciparum [1], in the assay on Plasmodium falciparum [2] and in the assay with HepG2 were 87%, 55% and 13%, respectively.

`Cl.N#Cc1ccc(NC(=O)Nc2ccc3c(c2)CCN(C2CCC2)CC3)cc1`: the Inhibition amounted to 96% in the assay on Plasmodium falciparum [1], 11% in the assay on Plasmodium falciparum [2] and 6% in the assay on HepG2.

On to `COc1ccc2[nH]c(-c3ccccc3)cc(=NN=Cc3ccncc3)c2c1`, for which the Inhibition in the assay with Plasmodium falciparum [1] was 99%; in the assay with Plasmodium falciparum [2], 27%; in the assay with HepG2, 14%.

As for `Cc1ccc(Cn2ncc(NC3CCNCC3)c(Cl)c2=O)cc1NC(=O)Nc1ccc(-c2ccccc2)cc1.O=C(O)C(F)(F)F`, the results for the Inhibition in the assay on Plasmodium falciparum [1], in the assay with Plasmodium falciparum [2] and in the assay on HepG2 were 99%, 61% and 18%, respectively.

For `COc1ccc2nccc([C@@H](O)CN3CCC(NC(=O)c4ccc5cc[nH]c5c4)CC3)c2c1.CS(=O)(=O)O`, the Inhibition with Plasmodium falciparum [1] is 91%; in the assay with Plasmodium falciparum [2], 23%; in the assay with HepG2 it was 21%.

For `COc1ccc(NC(=O)/C=C/c2ccc(Oc3ccccc3Cl)c([N+](=O)[O-])c2)cc1OCCN(C(C)C)C(C)C`, the Inhibition was determined as 99% with Plasmodium falciparum [1], 97% with Plasmodium falciparum [2] and 31% with HepG2.

Take `CN1CCCC(CN2CCN(Cc3cccc(-c4ccc(-c5nc6ccccc6[nH]5)cc4)c3)CC2)C1.O=C(O)C(F)(F)F` (stereo not given): the Inhibition in the assay with Plasmodium falciparum [1] was 100%; in the assay on Plasmodium falciparum [2] it was 100%; in the assay on HepG2 it was 73%.

In the case of `CCN(CC)c1ccc(C(c2ccc(N(CC)CC)cc2)c2cccc([N+](=O)[O-])c2)cc1`, the Inhibition with Plasmodium falciparum [1] was 91%; in the assay with Plasmodium falciparum [2] it was 68%; in the assay on HepG2, 39%.

Turning to `COc1ccc(CSC2CCCCC23NC(=S)NC3=S)cc1` (stereo not given), the Inhibition in the assay on Plasmodium falciparum [1] stood at 97%; in the assay with Plasmodium falciparum [2], 0%; in the assay on HepG2 it was 0%.

As for `Cc1ccc(O)cc1Nc1ccnc2cc(-c3ccc(CN4CCCCC4)o3)ccc12`, the Inhibition with Plasmodium falciparum [1] amounted to 100%; in the assay on Plasmodium falciparum [2] it was 99%; with HepG2, 16%.

On to `COc1cc(NC(=O)c2cccc([N+](=O)[O-])c2)cc(S(=O)(=O)c2ccc(Cl)cc2)c1`, for which the figures for the Inhibition in the assay on Plasmodium falciparum [1], with Plasmodium falciparum [2] and in the assay with HepG2 were 88%, 23% and 0%, respectively.

As for `O=C(Nc1ccc(OC2CCN(Cc3ccsc3)C2)c(Cl)c1)c1ccc2ncccc2c1.O=C(O)C(F)(F)F` (stereo not given), the Inhibition is 88% in the assay with Plasmodium falciparum [1], 10% in the assay on Plasmodium falciparum [2] and 84% in the assay with HepG2.

Regarding `N#Cc1ccc(C(=O)Nc2ccc(-c3cccc(CN4CCCC4)c3)cc2)cc1.O=C(O)C(F)(F)F`, the Inhibition is listed as 89% in the assay with Plasmodium falciparum [1], 1% with Plasmodium falciparum [2] and 17% in the assay with HepG2.

`Cc1ccc(F)c(OCC2CCN(c3ncc(C(=O)NC4CC4)cc3Cl)CC2)c1`: the figures for the Inhibition in the assay with Plasmodium falciparum [1], in the assay on Plasmodium falciparum [2] and in the assay with HepG2 were 96%, 95% and 9%, respectively.

For `O=C(/C=C/c1ccc(Cl)c(Cl)c1)NCC[C@@H]1C[C@H]1CCN1CCC(c2c[nH]c3ccccc23)CC1`, the results for the Inhibition with Plasmodium falciparum [1], in the assay on Plasmodium falciparum [2] and in the assay with HepG2 were 96%, 22% and 98%, respectively.

Take `O=C(/C=C/c1ccc(Cl)c(Cl)c1)NC1CCN(Cc2ccc(O)cc2)CC1.O=C(O)C(F)(F)F`: the Inhibition in the assay on Plasmodium falciparum [1] was 100%; in the assay on Plasmodium falciparum [2] it was 43%; in the assay with HepG2 it was 0%.

Take `O=C(Nc1ccc(OC(F)(F)F)cc1)NC1CCN(c2ccnc3ccccc23)C1.O=C(O)C(F)(F)F` (stereo not given): the Inhibition in the assay with Plasmodium falciparum [1] came out at 100%; with Plasmodium falciparum [2], 89%; with HepG2, 25%.

As for `COc1cccc(CNC[C@@H](O)[C@H](Cc2ccccc2)NC(=O)c2cc(OC(C)C)cc(N3CCCCS3(=O)=O)c2)c1.Cl`, the figures for the Inhibition with Plasmodium falciparum [1], in the assay on Plasmodium falciparum [2] and with HepG2 were 95%, 49% and 8%, respectively.

`Br.CC1(C)NC(N)=NC(=N)N1OCCc1ccccc1`: the Inhibition with Plasmodium falciparum [1] is given as 96%; in the assay with Plasmodium falciparum [2] it was 95%; in the assay with HepG2, 70%.
